# In PubChem BioAssay (NCATS):
# Results filed as inconclusive are left out. Entries that show only a call come without a potency. The source made the active and inactive calls. Calls follow the shape of the dose curve; as a rule, active = well fitted curve in the direction sought with a large enough effect; inconclusive = small, poorly fitted or top-dose-only effect, or another doubt; inactive = no such curve, though single readings can be large; an effect the other way counts as inactive or inconclusive.
# How the values were obtained:
# [1] = Quantitative High-Throughput drug screen in 47 multiple myeloma cell lines against the NCATS MIPE library collection: H1112_PLB cell viability assay (AID 1918967; also: nearly all actives have a fitted effect of over 30% in size; also: potency is read from the fitted curve at half-maximal effect)
# In short: (§1)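 CellTiter-Glo ATP luminescence gave viability after 48 h compound treatment at 37C of 500 multiple myeloma cells per well. Normalisation used DMSO-only wells as 100% and media-only wells as 0% viability; primary qHTS of approved and investigational drugs.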
# [2] = Quantitative High-Throughput drug screen in 47 multiple myeloma cell lines against the NCATS MIPE library collection: Karpas25_ECACC cell viability assay (AID 1918968; also: nearly all actives have a fitted effect of over 35% in size; also: potency is read from the fitted curve at half-maximal effect)
# In short: as §1
# [3] = Quantitative High-Throughput drug screen in 47 multiple myeloma cell lines against the NCATS MIPE library collection: KMS12BM_JCRB cell viability assay (AID 1918971); also: nearly all actives have a fitted effect of over 35% in size; also: potency is read from the fitted curve at half-maximal effect
# In short: (§2)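 Steps: seed 500 cells per well; pin-transfer MIPE 4.0 library; incubate 48 h at 37C, 5% CO2, humidified; add CellTiter-Glo, 5 min room temperature; read luminescence.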
# [4] = Quantitative High-Throughput drug screen in 47 multiple myeloma cell lines against the NCATS MIPE library collection: KMS26_JCRB cell viability assay (AID 1918975); also: nearly all actives have a fitted effect of over 45% in size; also: potency is read from the fitted curve at half-maximal effect
# In short: as §2
# [5] = Quantitative High-Throughput drug screen in 47 multiple myeloma cell lines against the NCATS MIPE library collection: MOLP8_DSMZ cell viability assay (AID 1918977); also: nearly all actives have a fitted effect of over 45% in size; also: potency is read from the fitted curve at half-maximal effect
# In short: (§3)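 Cells were exposed to library compounds for 48 hours, after which ATP was measured by CellTiter-Glo. Signal was taken as median relative luminescence units.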
# [6] = Quantitative High-Throughput drug screen in 47 multiple myeloma cell lines against the NCATS MIPE library collection: NCIH929_DSMZ cell viability assay (AID 1918978); also: nearly all actives have a fitted effect of over 35% in size; also: potency is read from the fitted curve at half-maximal effect
# In short: as §3
# [7] = Quantitative High-Throughput drug screen in 47 multiple myeloma cell lines against the NCATS MIPE library collection: OCIMY1_PLB cell viability assay (AID 1918979); also: nearly all actives have a fitted effect of over 35% in size
# In short: as §3
# [8] = Quantitative High-Throughput drug screen in 47 multiple myeloma cell lines against the NCATS MIPE library collection: KMS28PE_JCRB cell viability assay (AID 1918983); also: nearly all actives have a fitted effect of over 35% in size; also: potency is read from the fitted curve at half-maximal effect
# In short: as §3
# [9] = Quantitative High-Throughput drug screen in 47 multiple myeloma cell lines against the NCATS MIPE library collection: OCIMY7_PLB cell viability assay (AID 1918987); also: potency is read from the fitted curve at half-maximal effect; nearly all actives have a fitted effect of over 65% in size
# In short: as §3
# [10] = Quantitative High-Throughput drug screen in 47 multiple myeloma cell lines against the NCATS MIPE library collection: KMS27_JCRB cell viability assay (AID 1918970); also: nearly all actives have a fitted effect of over 30% in size; also: potency is read from the fitted curve at half-maximal effect
# In short: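 Each line is seeded at 500 cells per well and treated with library compounds for 48 hours under 37 °C, 5% CO2. CellTiter-Glo is then added for 5 min at room temperature before median relative luminescence is recorded.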
# [11] = Quantitative High-Throughput drug screen in 47 multiple myeloma cell lines against the NCATS MIPE library collection: KMS20_JCRB cell viability assay (AID 1918973); also: nearly all actives have a fitted effect of over 45% in size; also: potency is read from the fitted curve at half-maximal effect
# In short: as §1
# [12] = Quantitative High-Throughput drug screen in 47 multiple myeloma cell lines against the NCATS MIPE library collection: MM1S_ATCC cell viability assay (AID 1918980); also: nearly all actives have a fitted effect of over 45% in size; also: potency is read from the fitted curve at half-maximal effect
# In short: as §3
# [13] = Quantitative High-Throughput drug screen in 47 multiple myeloma cell lines against the NCATS MIPE library collection: MM1R_ATCC cell viability assay (AID 1918981); also: nearly all actives have a fitted effect of over 35% in size; also: potency is read from the fitted curve at half-maximal effect
# In short: as §3
# [14] = Quantitative High-Throughput drug screen in 47 multiple myeloma cell lines against the NCATS MIPE library collection: KMS21BM_JCRB cell viability assay (AID 1918974); conditions: ATP luminescence, 48 h; viability: at 45.8 µM (top of the series) unless noted; also: potency is read from the fitted curve at half-maximal effect
# In short: as §1
# [15] = Quantitative High-Throughput drug screen in 47 multiple myeloma cell lines against the NCATS MIPE library collection: LP1_DSMZ cell viability assay (AID 1918982); also: nearly all actives have a fitted effect of over 35% in size; also: potency is read from the fitted curve at half-maximal effect
# In short: as §3
# [16] = Quantitative High-Throughput drug screen in 47 multiple myeloma cell lines against the NCATS MIPE library collection: L363_DSMZ cell viability assay (AID 1918984); also: nearly all actives have a fitted effect of over 40% in size; also: potency is read from the fitted curve at half-maximal effect
# In short: as §3
# [17] = Quantitative High-Throughput drug screen in 47 multiple myeloma cell lines against the NCATS MIPE library collection: KMS34_JCRB cell viability assay (AID 1918985); also: nearly all actives have a fitted effect of over 40% in size
# In short: as §3
# [18] = Quantitative High-Throughput drug screen in 47 multiple myeloma cell lines against the NCATS MIPE library collection: MMM1_PLB cell viability assay (AID 1918976)
# In short: as §3
# [19] = Quantitative High-Throughput drug screen in 47 multiple myeloma cell lines against the NCATS MIPE library collection: KMS12PE_JCRB cell viability assay (AID 1918972); also: nearly all actives have a fitted effect of over 30% in size; also: potency is read from the fitted curve at half-maximal effect
# In short: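 Viability readout: CellTiter-Glo luminescence following 5 min room-temperature incubation with reagent. Prior exposure: 48 h, 37C, humidified 5% CO2, 500 cells per well.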
structure (smiles),measurement,setting,value
Cn1cnc([N+](=O)[O-])c1Sc1ncnc2nc[nH]c12,Potency,[1],10.5 µM (active)
same,Potency,[2],16.6 µM (active)
same,Potency,[3],inactive
same,Potency,[4],11.8 µM (active)
same,Potency,[5],inactive
same,Potency,[6],16.6 µM (active)
same,Potency,[7],inactive
same,Potency,[8],inactive
same,Potency,[9],11.8 µM (active)
CCC(C)N(C)C(=O)c1cc2ccccc2c(-c2ccccc2Cl)n1 (centres undefined),Potency,[1],inactive
same,Potency,[10],16.6 µM (active)
same,Potency,[11],inactive
same,Potency,[5],inactive
same,Potency,[6],inactive
same,Potency,[7],inactive
same,Potency,[12],23.5 µM (active)
same,Potency,[13],inactive
same,Potency,[8],inactive
c1ccc([C@H]2CN3CCSC3=N2)cc1,Potency,[2],inactive
same,Potency,[10],inactive
same,Potency,[3],inactive
same,Potency,[14],inactive
same,Potency,[4],inactive
same,Potency,[6],inactive
same,Potency,[7],inactive
same,Potency,[13],inactive
same,Potency,[15],inactive
same,Potency,[8],inactive
same,Potency,[16],inactive
same,Potency,[17],inactive
O=S(=O)(N=Cc1c(O)ccc2ccccc12)c1cccs1,Potency,[1],16.6 µM (active)
same,Potency,[3],inactive
same,Potency,[11],0.833 µM (active)
same,Potency,[4],16.6 µM (active)
same,Potency,[6],4.69 µM (active)
same,Potency,[7],inactive
same,Potency,[12],0.0209 µM (active)
same,Potency,[13],inactive
same,Potency,[15],inactive
c1ccc(-c2nn3c(c2-c2ccnc4cc(OCCN5CCOCC5)ccc24)CCC3)nc1,Potency,[1],4.18 µM (active)
same,Potency,[10],inactive
same,Potency,[3],26.4 µM (active)
same,Potency,[11],inactive
same,Potency,[4],inactive
same,Potency,[18],26.4 µM (active)
same,Potency,[8],23.5 µM (active)
CCCS(=O)(=O)Nc1ccc(F)c(C(=O)c2c[nH]c3ncc(-c4ccc(Cl)cc4)cc23)c1F,Potency,[1],9.35 µM (active)
same,Potency,[10],inactive
same,Potency,[3],20.9 µM (active)
same,Potency,[18],26.4 µM (active)
same,Potency,[12],7.43 µM (active)
same,Potency,[15],16.6 µM (active)
same,Potency,[16],inactive
same,Potency,[9],5.9 µM (active)
COc1ccc(C2=N[C@H](c3ccc(Cl)cc3)[C@H](c3ccc(Cl)cc3)N2C(=O)N2CCNC(=O)C2)c(OC(C)C)c1,Potency,[1],18.7 µM (active)
same,Potency,[3],20.9 µM (active)
same,Potency,[4],16.6 µM (active)
same,Potency,[5],8.33 µM (active)
same,Potency,[6],5.26 µM (active)
same,Potency,[7],inactive
same,Potency,[12],2.09 µM (active)
same,Potency,[13],2.35 µM (active)
same,Potency,[8],inactive
same,Potency,[16],0.059 µM (active)
same,Potency,[9],8.33 µM (active)
CS(=O)(=O)Oc1ccc2c(NC(N)=O)c(C(=O)c3ccc(Cl)cc3Cl)oc2c1,Potency,[1],18.7 µM (active)
same,Potency,[3],inactive
same,Potency,[19],9.35 µM (active)
same,Potency,[14],2.35 µM (active)
same,Potency,[4],inactive
same,Potency,[6],9.35 µM (active)
same,Potency,[7],inactive
same,Potency,[12],2.96 µM (active)
same,Potency,[13],inactive
same,Potency,[8],inactive
same,Potency,[16],6.62 µM (active)
NC(=O)c1ccc(-c2nc(-c3ccc4c(c3)OCCO4)c(-c3ccccn3)[nH]2)cc1,Potency,[1],inactive
same,Potency,[3],inactive
same,Potency,[5],inactive
same,Potency,[6],inactive
same,Potency,[7],inactive
same,Potency,[13],inactive
same,Potency,[16],20.9 µM (active)
O=c1n(CCCN2CCN(c3cccc(Cl)c3)CC2)nc2ccccn12,Potency,[1],inactive
same,Potency,[10],inactive
same,Potency,[11],inactive
same,Potency,[4],inactive
same,Potency,[13],inactive
same,Potency,[15],inactive
same,Potency,[8],inactive
same,Potency,[16],inactive
same,Potency,[17],inactive
CCc1cncnc1N1CCN(Cc2nc3ccc(C(F)(F)F)cc3[nH]2)CC1,Potency,[2],5.26 µM (active)
same,Potency,[10],7.43 µM (active)
same,Potency,[3],14.8 µM (active)
same,Potency,[19],2.09 µM (active)
same,Potency,[4],4.18 µM (active)
same,Potency,[18],16.6 µM (active)
same,Potency,[7],inactive
same,Potency,[12],18.7 µM (active)
same,Potency,[13],18.7 µM (active)
same,Potency,[8],20.9 µM (active)
same,Potency,[16],5.26 µM (active)
same,Potency,[9],23.5 µM (active)
CCCS(=O)(=O)Nc1ccc(F)c(C(=O)c2c[nH]c3ncc(Cl)cc23)c1F,Potency,[1],20.9 µM (active)
same,Potency,[19],16.6 µM (active)
same,Potency,[4],inactive
same,Potency,[7],inactive
same,Potency,[12],inactive
same,Potency,[15],inactive
same,Potency,[9],1.32 µM (active)
NC(=O)c1ccc(I)c([N+](=O)[O-])c1,Potency,[1],inactive
same,Potency,[7],inactive
same,Potency,[12],18.7 µM (active)
same,Potency,[13],23.5 µM (active)
same,Potency,[8],inactive
Cc1cc(SCc2sc(-c3ccc(C(F)(F)F)cc3)nc2C)ccc1OCC(=O)O,Potency,[1],inactive
same,Potency,[10],inactive
same,Potency,[7],inactive
same,Potency,[13],inactive
same,Potency,[15],inactive
same,Potency,[16],inactive
same,Potency,[17],inactive
same,Potency,[9],20.9 µM (active)
CCN(CC)CCCC(C)Nc1nc(C)cc(Nc2ccc3nc(C)cc(N)c3c2)n1 (centres undefined),Potency,[1],inactive
same,Potency,[10],10.5 µM (active)
same,Potency,[8],inactive
same,Potency,[9],8.33 µM (active)
CC(C[N+](C)(C)C)OC(N)=O (centres undefined),Potency,[1],inactive
same,Potency,[19],inactive
same,Potency,[4],inactive
same,Potency,[5],inactive
same,Potency,[6],inactive
same,Potency,[7],inactive
same,Potency,[12],inactive
same,Potency,[13],inactive
same,Potency,[15],inactive
COc1ccc(CCN2CCN(CCCc3ccccc3)CC2)cc1OC,Potency,[1],inactive
same,Potency,[3],inactive
same,Potency,[14],3.32 µM (active)
same,Potency,[5],inactive
same,Potency,[6],inactive
same,Potency,[13],inactive
same,Potency,[8],inactive
